Hits are enriched below; roughly 3.1% of the tested compounds scored in any of these assays.
Vif-APOBEC3F blk – blocks the Vif interaction with APOBEC3F; hit rate 0.2% among 390,000; AID 602313; Potency, µM (titrated, usually from 46.1 µM), without a hit: at the top dose activity, negative = active; HeLa A3F-eYFP + Vif (tagged APOBEC3F with the HIV-1 protein that degrades it), YFP fluorescence increase; further: potency means the concentration at half of the fitted maximal effect; % of control where 0% means no effect; nearly all actives have a fitted effect of over 65% in size
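Fluorescence increase (Ex 488/Em 500-530) after overnight compound treatment at 37 deg C flags inhibition of Vif-driven A3F-eYFP loss in stable HeLa A3F-eYFP/Vif cells seeded overnight beforehand.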
VDR inh – blocks the human vitamin D receptor; P11473; VDR-SRC2-3 peptide fluorescence polarization, 2 h; Potency, µM, for inactives: max response, negative = inhibition, most hits filed as inhibitors; hit rate 0.93% among 400,000; AID 504847; further: potency means the concentration at half of the fitted maximal effect; on the % scale 0 is the no-effect control and ±100 the full control effect
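Inhibition of the VDR/SRC2-3 peptide interaction is quantified by fluorescence polarization. Compounds (23 nl, pintool) incubate with the reagents for 2 hours at ambient room temperature.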
PLK1 PBD inh – inhibitors of human PLK1 polo-box domain binding | P53350 | Plk1 PBD binding of FITC phosphopeptide, fluorescence polarization | Potency, µM, inactives show max response, negative = inhibition, most hits filed as inhibitors | hit rate 2.8% among 360,000; further: potency means the concentration at half of the fitted maximal effect; series mostly up to about 57 µM; on the % scale 0 is the no-effect control and ±100 the full control effect; nearly all actives have a fitted effect of over 65% in size
TSHR antagonist – antagonists of human thyroid stimulating hormone receptor; TSHR-expressing cells, TSH-stimulated cAMP HTRF, 2 h; stronger effect = lower value; hit rate 0.2% among 330,000; AID 504810; P16473; activity change, negative = inhibition, % at 11.5 µM;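 active means activity change below a set negative limit, meaning inhibition stronger than a set level, cut at about -70% in these data; inconclusive means activity change between two set negative limits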; further: on the % scale 0 is the no-effect control and ±100 the full control effect
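Cell-based HTRF cAMP assay; TSHR cells + compound, TSH EC80 (4nM final), 2 h, 37 deg C. Lysis with anti-cAMP cryptate and cAMP-d2, 30 min RT, read 665/620 nm.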
Vif-APOBEC3G blk – inhibitors of Vif-APOBEC3G interaction. Q9HC16. HeLa A3G-eYFP + Vif (tagged APOBEC3G with the HIV-1 protein that degrades it), YFP fluorescence, overnight. Potency, µM (doses to about 46.1 µM), for the others: at the top dose activity, negative = active, usual class: inhibitors. hit rate 0.076% among 410,000; further: potency means the concentration at half of the fitted maximal effect; on the % scale 0 is the no-effect control and ±100 the full control effect; nearly all actives have a fitted effect of over 60% in size
Target sequence (Q9HC16 whole entry, looked up): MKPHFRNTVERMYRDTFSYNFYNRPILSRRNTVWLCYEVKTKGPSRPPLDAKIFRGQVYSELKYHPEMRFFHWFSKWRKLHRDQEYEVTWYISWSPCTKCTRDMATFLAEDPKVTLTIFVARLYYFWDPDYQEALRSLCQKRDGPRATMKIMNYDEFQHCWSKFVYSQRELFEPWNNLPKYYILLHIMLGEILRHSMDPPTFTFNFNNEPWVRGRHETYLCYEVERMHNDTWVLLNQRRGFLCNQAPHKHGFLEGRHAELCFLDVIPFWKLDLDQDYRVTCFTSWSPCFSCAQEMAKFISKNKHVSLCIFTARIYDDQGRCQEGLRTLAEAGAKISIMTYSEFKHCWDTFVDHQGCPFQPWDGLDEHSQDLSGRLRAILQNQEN
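Read-out is eYFP fluorescence (Ex 488/Em 500-530) from Vif-expressing HeLa A3G-eYFP cells; more signal means A3G escaped Vif-mediated degradation. Cells plated overnight, compound pinned in, incubated overnight at 37 deg C.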
* hit, by the source's call; ? = inconclusive; nt = no result shown. Unless noted, the call rests on the fitted dose curve; in most records, active means well fitted curve in the direction sought with a large enough effect; inconclusive means small, poorly fitted or top-dose-only effect, or another doubt; inactive means no such curve, though single readings can be large; an effect the other way counts as inactive or inconclusive.

SMILES | Vif-APOBEC3F blk | VDR inh | PLK1 PBD inh | TSHR antagonist | Vif-APOBEC3G blk
COc1ccc(/C=N/n2cnn(Cc3ccccc3Cl)c2=S)cc1 | 14% | ? | 27µM* | -13 | 0%
O=C(Cn1nc(C(=O)O)c2ccccc2c1=O)NCc1ccco1 | -10% | -21% | 21µM* | 1 | 0%
O=Cc1ccc(I)cc1 | nt | nt | nt | nt | -2%
O=C(O)/C=C/C(=O)NCCc1ccccc1 | 14% | -9% | 4% | 21 | -1%
O=C(CN1c2cccc3cccc(c23)S1(=O)=O)Nc1ccc(S(=O)(=O)N2CCOCC2)cc1 | 22µM* | 2% | -13% | 15 | -5%
Cc1ccc(C)c(Cn2c(=O)n(CCCC(=O)NCc3ccco3)c(=O)c3ccccc32)c1 | 3% | -13% | 0% | 0 | -1%
Cn1ccc(C(=O)Nc2sc3c(c2C#N)CCC3)n1 | -3% | 3% | ? | 23 | -6%
COC(=O)c1ccc2c(c1)SC1=C(CCCC1=O)N2 | -12% | -2% | -23% | -19 | 1%
Cc1nc(C)c(-c2csc(Nc3ccc(O)cc3C)n2)s1 | -29% | -22% | 27µM* | -1 | -9%
Cc1ccc(CNc2ccc(O)cc2)cc1 | 2% | 20µM* | ? | -7 | 3%
C/C(Cl)=C/Cn1c(SCc2ccc(Cl)cc2)nc2c1c(=O)[nH]c(=O)n2C | 3% | ? | ? | -5 | -1%
Cc1ccc(C2CC(c3cccs3)=NN2C(=O)CCl)cc1 (stereo not drawn) | 0% | ? | ? | -6 | -18%
Cc1ccc(S(=O)(=O)N2[C@@H](c3ccc(Cl)cc3)C(C(=O)O)=C[C@H]2CC2CCCC2)cc1 | -21% | -24% | 19µM* | -8 | -5%
CC1CCN(c2ccc(-c3cccc(NS(=O)(=O)c4ccc(F)cc4F)c3)nn2)CC1 | 2% | 18% | nt | nt | -3%
CCCCN(CCCN)c1ccc(Br)cn1 | nt | -9% | nt | nt | nt
CC1(C)OC(=O)C2(Cc3cc([N+](=O)[O-])ccc3N3CCCCC32)C(=O)O1 (stereo not drawn) | nt | -10% | nt | nt | 1%
O=C(CSc1cccc2cccnc12)N/N=C/c1ccc(O)cc1 | -5% | -8% | -20% | -78* | -6%
COc1ccc(NC(=S)Nc2cc(-c3ccccc3)[nH]n2)cc1Cl | 0% | -30% | 21µM* | -8 | -1%
COc1ccc(NC(=O)c2ccc(COc3ccccc3)o2)cc1 | -1% | ? | 11µM* | 14 | 0%
NC(=O)COC(=O)c1ccccc1OCC(=O)Nc1ccc(Br)cc1 | nt | nt | nt | nt | 1%
Oc1ccccc1C1C=C(c2ccc3c(c2)OCO3)NC(c2ccc(Br)cc2)N1 (stereo not drawn) | nt | -27% | nt | nt | -19%
N#CCCn1cnc2c1NC=NC2Cl (stereo not drawn) | nt | 11% | nt | nt | nt
COc1ccc(CNC(=O)COC(=O)c2ccc(OCc3c(C)noc3C)cc2)cc1OC | 2% | ? | 30µM* | -8 | 1%
CCN(CC)c1ccc(S(=O)(=O)N2CCOCC2)cc1NC(=O)C1CC1 | -14% | 9% | 3% | 1 | 2%
CC1=NN(c2ccc(Br)cc2)C(=O)/C1=C/c1ccc(-c2ccccc2C(=O)O)o1 | -5% | ? | 12µM* | -34 | -1%
SMILES | Vif-APOBEC3F blk | VDR inh | PLK1 PBD inh | TSHR antagonist | Vif-APOBEC3G blk
O=C(CSc1nnc(SCc2ccc(Cl)cc2)s1)N/N=C/c1ccc(C(=O)O)cc1 | -8% | -7% | 67µM* | -6 | 2%
Cn1c(=O)c2c3c(sc2n2cnnc12)CCC3 | 1% | 0% | -6% | -6 | 3%
Cc1ccc(S(=O)(=O)N2CCN(C(=O)COc3ccc(NC(=O)c4ccco4)cc3)CC2)cc1 | 9% | -24% | 17µM* | 2 | 0%
NS(=O)(=O)c1ccc(CNC(=O)CNC(=O)Cc2ccccc2)cc1 | 14% | -16% | -5% | 12 | -3%
CC(C)NC(=O)Cn1ncn2c(cc3cc(F)ccc32)c1=O | 1% | 26% | nt | nt | -1%
CCc1c(C)sc(NC(=O)c2cc(-c3ccc(O)cc3)on2)c1C#N | -4% | ? | 19µM* | -6 | 0%
CCNc1ncc2nc(-c3ccc(F)cc3)c(=O)n(CCC#N)c2n1 | nt | -17% | nt | nt | nt
CCOC(=O)C(Cc1ccccc1)NC(=O)CCc1nnc2ccc(N3CCCC3)nn12 (stereo not drawn) | -2% | -17% | 24µM* | -2 | 3%
O=C(NCCc1nc2ccccc2n1CCOc1cccc2ccccc12)C1CCCCC1 | nt | 3% | nt | nt | 0%
CC(C)CC(CSc1ccc(Br)cc1)N1CCN(CC(C)C)CCC1=O (stereo not drawn) | nt | -20% | nt | nt | -1%
COC/C=C/C1=CC2=CC(=O)C(C)(OC(=O)C3CCCC3)C(=O)C2=CO1 (stereo not drawn) | -29% | ? | 24µM* | -12 | -5%
CCCN(CCC)CCNC(=O)C1CCCN(S(=O)(=O)c2cccc3nsnc23)C1 (stereo not drawn) | -7% | -23% | nt | nt | 4%
COc1ccc(CC(=S)N2CCOCC2)cc1 | -8% | -15% | 7.5µM* | 7 | -1%
CN(C)Cc1nc2ccccc2c(=O)n1Cc1nc(-c2cc3ccccc3o2)cs1 | -4% | ? | 19µM* | 6 | -11%
COc1ccc(OCc2nn3c(Cn4cnc5ccccc54)nnc3s2)cc1 | -1% | -25% | 15µM* | -8 | -1%
Cc1cc(C)n(-c2ccc(NC(=O)C3CCCCN3C(=O)c3occc3C)cc2)n1 (stereo not drawn) | -4% | -18% | -2% | 1 | 1%
Cc1ccc(/C=C/C(=O)N2CCN(c3ncccn3)CC2)o1 | -9% | ? | 30µM* | 0 | -2%
CC(C)=CCC/C(C)=C/CC/C(C)=C/CC/C(C)=C/CC1=C(C)C(=O)c2ccccc2C1=O | 7% | ? | -12% | 10 | -3%
CC(C)[C@@H](CC(=O)N[C@@H]1CCCC[C@H]1C(=O)N[C@H](CC(=O)N[C@@H](CCC(=O)O)CC(=O)O)Cc1c[nH]c2ccccc12)NC(=O)C[C@H](Cc1ccccc1)NC(=O)[C@@H]1CNCC[C@H]1N | nt | -7% | nt | nt | nt
CCOc1cc(/C=N/N=C2/NC(=O)C(CC(=O)O)S2)ccc1OCc1ccc(Cl)cc1Cl (stereo not drawn) | 0% | 5% | 27µM* | -3 | -3%
C[C@@H](NC(=O)[C@@H]1Cc2ccccc2CN1)C(=O)NC1CCCCC1 | -8% | 5% | -9% | -134* | -2%
COc1ccc(CNc2nc(-c3ccoc3)nc3ccccc23)c(OC)c1 | nt | -27% | nt | nt | nt

Source: PubChem (National Center for Advancing Translational Sciences (NCATS))
